Experimental data published in the supplement of paper PMC10849652.
The full data set covers some 8,800 targets. This sample favours those with a hit. About 0.5% of all pairs of compound and target were hits.

Assays:
Experiment in all cases: log2 fold change, soluble protein after heating vs DMSO (PISA); higher = thermal stabilisation; K562 lysate, 10 uM; active = over 0.2 and 3.5 SD of the protein, either way, in both replicates (recomputed)
[1] = compound: CCCS(=O)(=O)Nc1ccc(F)c(C(=O)c2c[nH]c3ncc(-c4ccc(Cl)cc4)cc23)c1F [vemurafenib]
In short: (§1)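 To prepare the extract, K562 pellets were dounce-homogenised in PBS pH 7.4 with 1 mM MgCl2, giving crude material at 1 mg/mL protein. This was treated with 10 μM compound for 30 min, then heated in aliquots for 3 min over 48°C-58°C before pooling and addition of NP-40 to 0.5% at 4°C. Centrifugation at 21,000xg for 90 min left soluble protein in the supernatant, which TMTpro 16plex LC-MS/MS quantified with equalised channel sums. Results are log-two fold changes in thermal stability compared with solvent controls, from duplicates.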

[2] = compound: CCCS(=O)(=O)Nc1ccc(F)c(C(=O)c2c[nH]c3ncc(Cl)cc23)c1F
In short: as §1

[3] = compound: CCN(CCCOc1ccc2c(Nc3cc(CC(=O)Nc4cccc(F)c4)[nH]n3)ncnc2c1)CCOP(=O)(O)O [barasertib]
In short: as §1

[4] = compound: CC[C@@H]1C(=O)N(C)c2cnc(Nc3ccc(C(=O)NC4CCN(C)CC4)cc3OC)nc2N1C1CCCC1
In short: as §1

[5] = compound: CC[C@@H]1C(=O)N(C)c2cnc(Nc3ccc(C(=O)N[C@H]4CC[C@H](N5CCN(CC6CC6)CC5)CC4)cc3OC)nc2N1C(C)C [volasertib]
In short: as §1

[6] = compound: CCn1c(C(=O)N(C2CC2)C2CC2)cc2c3c(ncn3C)c(Nc3cc(C)n(C)n3)nc21
In short: as §1

[7] = compound: CCn1cc(-c2ccnc3[nH]c(-c4cccc(CN(C)C)c4)cc23)c(-c2ccc(NC(=O)N(C)C)cc2)n1
In short: as §1

[8] = compound: CN1CCC(CNc2ccc3ncc(-c4cccc(OC(F)(F)F)c4)n3n2)CC1
In short: as §1

[9] = compound: CN1CCN(CCOc2cc(OC3CCOCC3)c3c(Nc4c(Cl)ccc5c4OCO5)ncnc3c2)CC1 [saracatinib]
In short: as §1

[10] = compound: CN1CCN(c2nc(C3=C(c4c[nH]c5ccccc45)C(=O)NC3=O)c3ccccc3n2)CC1 [sotrastaurin]
In short: as §1

[11] = compound: CN1CC[C@H](c2c(O)cc(O)c3c(=O)cc(-c4ccccc4Cl)oc23)[C@H](O)C1 [alvocidib]
In short: as §1

[12] = compound: CN1CCc2c(c3ccccc3n2Cc2ccc(C(=O)NO)cc2)C1 [Tubastatin A]
In short: as §1

[13] = compound: CNC(=O)C1=CC=CC=C1NC2=NC(=NC=C2Cl)NC3=C(C=C(C=C3)N4CCOCC4)OC
In short: as §1

[14] = compound: CNC(=O)c1ccc(Nc2ncc(C(F)(F)F)c(NCc3nccnc3N(C)S(C)(=O)=O)n2)cc1 [defactinib]
In short: as §1

[15] = compound: CNc1nc(-c2ccc3c(N)n[nH]c3c2)cc(N2C[C@@H](C(=O)NC3CCCCC3)CC[C@H]2C)n1
In short: as §1

[16] = compound: COC(=O)N[C@@H](C)CNc1nccc(-c2cn(C(C)C)nc2-c2cc(Cl)cc(NS(C)(=O)=O)c2F)n1 [encorafenib]
In short: as §1

[17] = compound: COC(=O)[C@H](CCSC)NC(=O)C1=C(C=C(C=C1)NC[C@H](CS)N)C2=CC=CC=C2
In short: as §1

[18] = compound: COc1cc(Nc2ncc3c(n2)-c2ccc(Cl)cc2C(c2c(F)cccc2OC)=NC3)ccc1C(=O)O [alisertib]
In short: as §1

[19] = compound: COc1cc2nc(-c3cc(F)ccc3O)nc(N[C@@H]3CNC[C@H]3C(C)(C)O)c2cc1OC
In short: as §1

[20] = compound: COc1cc2ncnc(Nc3ccc(F)c(Cl)c3)c2cc1OCCCN1CCOCC1 [gefitinib]
In short: as §1

Measured: log2 fold change

TDRKH (UniProt Q9Y2W6)
Sequence of UniProt Q9Y2W6 (Q9Y2W6 whole entry, looked up): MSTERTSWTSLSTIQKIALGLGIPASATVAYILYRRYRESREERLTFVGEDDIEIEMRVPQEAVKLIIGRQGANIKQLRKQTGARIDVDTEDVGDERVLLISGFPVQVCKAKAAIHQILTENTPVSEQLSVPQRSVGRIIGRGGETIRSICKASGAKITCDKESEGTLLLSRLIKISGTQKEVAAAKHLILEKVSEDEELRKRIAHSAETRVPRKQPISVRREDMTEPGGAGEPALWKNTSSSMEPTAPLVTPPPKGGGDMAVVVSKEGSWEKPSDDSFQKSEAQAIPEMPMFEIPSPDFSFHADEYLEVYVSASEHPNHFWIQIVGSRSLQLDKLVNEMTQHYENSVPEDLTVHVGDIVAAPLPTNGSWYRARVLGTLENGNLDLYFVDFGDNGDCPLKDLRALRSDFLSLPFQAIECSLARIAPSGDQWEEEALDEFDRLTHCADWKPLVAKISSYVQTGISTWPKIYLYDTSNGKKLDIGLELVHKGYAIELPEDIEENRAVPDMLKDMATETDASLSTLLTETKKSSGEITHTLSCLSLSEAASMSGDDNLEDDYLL
inactive: [1] 0.07 | [2] 0.055 | [3] 0.031 | [4] -0.195 | [5] -0.052 | [6] -0.003 | [7] -0.095 | [8] 0.058 | [9] -0.004 | [10] -0.039 | [11] -0.017 | [12] -0.064 | [13] 0.019 | [14] 0.033 | [15] 0.042 | [16] 0.007 | [17] 0.008 | [18] -0.049 | [19] 0.04 | [20] 0.001

TUBB3 (UniProt Q13509)
Sequence of UniProt Q13509 (Q13509 whole entry, looked up): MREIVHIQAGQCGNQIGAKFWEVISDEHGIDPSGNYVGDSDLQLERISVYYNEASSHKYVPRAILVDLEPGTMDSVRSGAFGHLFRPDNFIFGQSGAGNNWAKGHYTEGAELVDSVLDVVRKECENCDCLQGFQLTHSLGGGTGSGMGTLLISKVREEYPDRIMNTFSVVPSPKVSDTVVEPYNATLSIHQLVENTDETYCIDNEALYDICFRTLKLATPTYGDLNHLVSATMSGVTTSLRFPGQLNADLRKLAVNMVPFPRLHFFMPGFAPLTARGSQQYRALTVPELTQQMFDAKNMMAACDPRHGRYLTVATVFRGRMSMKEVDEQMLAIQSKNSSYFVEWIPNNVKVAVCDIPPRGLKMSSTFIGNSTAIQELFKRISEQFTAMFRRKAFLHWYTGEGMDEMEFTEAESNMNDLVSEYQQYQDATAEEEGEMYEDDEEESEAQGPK
inactive: [1] -0.004 | [2] 0.018 | [3] -0.042 | [4] -0.019 | [5] -0.046 | [6] 0.027 | [7] -0.002 | [8] 0.012 | [9] 0.015 | [10] 0.027 | [11] -0.001 | [12] -0.081 | [13] 0.006 | [14] 0.023 | [15] -0.034 | [16] -0.004 | [17] 0.072 | [18] 0.007 | [19] 0.007 | [20] -0.016

TJP1 isoform 2 (UniProt Q07157)
inactive: [1] 0.023 | [2] 0 | [3] -0.003 | [4] 0.064 | [5] -0.01 | [6] -0.045 | [7] -0.046 | [8] 0.057 | [9] 0.014 | [10] 0.014 | [11] -0.011 | [12] 0.047 | [13] -0.02 | [14] -0.018 | [15] 0.043 | [16] -0.013 | [17] 0.011 | [18] -0.007 | [19] 0.007 | [20] -0.017

TCF3 (UniProt P15923)
Sequence of UniProt P15923 (P15923 whole entry, looked up): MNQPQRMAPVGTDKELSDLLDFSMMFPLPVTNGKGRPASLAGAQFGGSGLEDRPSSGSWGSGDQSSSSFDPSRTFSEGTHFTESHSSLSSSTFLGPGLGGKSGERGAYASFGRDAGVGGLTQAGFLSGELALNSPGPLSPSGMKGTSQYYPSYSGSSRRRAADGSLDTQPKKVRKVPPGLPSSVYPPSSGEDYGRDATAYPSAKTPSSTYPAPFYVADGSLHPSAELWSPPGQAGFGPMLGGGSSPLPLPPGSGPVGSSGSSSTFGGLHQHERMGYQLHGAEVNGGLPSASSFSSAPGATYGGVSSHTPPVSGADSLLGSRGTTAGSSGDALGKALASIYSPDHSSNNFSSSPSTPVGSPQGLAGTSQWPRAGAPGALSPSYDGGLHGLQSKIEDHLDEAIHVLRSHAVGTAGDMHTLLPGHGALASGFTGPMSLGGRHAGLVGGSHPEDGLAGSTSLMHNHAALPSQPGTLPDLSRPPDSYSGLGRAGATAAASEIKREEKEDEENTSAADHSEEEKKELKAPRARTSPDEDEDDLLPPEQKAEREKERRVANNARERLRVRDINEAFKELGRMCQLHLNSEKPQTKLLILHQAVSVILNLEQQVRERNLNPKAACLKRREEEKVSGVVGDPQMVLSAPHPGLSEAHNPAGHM
inactive: [1] -0.01 | [2] 0.002 | [3] 0.012 | [4] 0.129 | [5] 0.002 | [6] 0.047 | [7] 0.028 | [8] 0.043 | [9] -0.158 | [10] 0.002 | [11] -0.039 | [12] -0.066 | [13] 0.034 | [14] 0.089 | [15] 0.19 | [16] 0.135 | [17] -0.051 | [18] 0.047 | [19] 0.027 | [20] 0.023

UBL4A (UniProt P11441)
Sequence of UniProt P11441 (P11441 whole entry, looked up): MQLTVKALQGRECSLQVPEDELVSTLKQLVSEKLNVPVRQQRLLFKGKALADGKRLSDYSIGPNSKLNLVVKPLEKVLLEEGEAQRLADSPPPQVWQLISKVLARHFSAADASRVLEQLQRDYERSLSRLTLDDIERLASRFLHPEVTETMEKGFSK
active: [7] 0.33
inactive: [1] -0.032 | [2] -0.001 | [3] 0.089 | [4] -0.081 | [5] -0.02 | [6] 0.121 | [8] -0.094 | [9] 0.028 | [10] 0 | [11] 0.016 | [12] -0.039 | [13] -0.015 | [14] 0.006 | [15] -0.008 | [16] 0.046 | [17] -0.043 | [18] 0.018 | [19] -0.059 | [20] -0.033

UFSP2 (UniProt Q9NUQ7)
Sequence of UniProt Q9NUQ7 (Q9NUQ7 whole entry, looked up): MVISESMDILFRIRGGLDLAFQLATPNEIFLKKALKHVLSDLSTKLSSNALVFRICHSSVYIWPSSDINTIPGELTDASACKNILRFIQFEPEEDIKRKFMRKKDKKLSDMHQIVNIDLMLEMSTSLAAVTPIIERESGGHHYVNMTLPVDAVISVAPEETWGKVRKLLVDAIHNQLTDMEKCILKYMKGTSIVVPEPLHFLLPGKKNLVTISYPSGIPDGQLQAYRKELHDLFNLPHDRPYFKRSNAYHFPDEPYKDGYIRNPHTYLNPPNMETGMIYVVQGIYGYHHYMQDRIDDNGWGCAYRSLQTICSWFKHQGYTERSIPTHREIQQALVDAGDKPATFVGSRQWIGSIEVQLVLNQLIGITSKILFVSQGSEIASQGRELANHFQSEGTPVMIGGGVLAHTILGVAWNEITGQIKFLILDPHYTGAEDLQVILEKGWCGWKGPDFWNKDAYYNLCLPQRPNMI
inactive: [1] 0.074 | [2] -0.018 | [3] -0.019 | [4] 0.072 | [5] -0.071 | [6] 0.016 | [7] -0.011 | [8] 0.002 | [9] 0.036 | [10] 0.018 | [11] 0.034 | [12] 0.024 | [13] -0.045 | [14] 0.022 | [15] -0.036 | [16] 0.031 | [17] 0.055 | [18] 0.019 | [19] 0.035 | [20] -0.031

THADA (UniProt Q6YHU6)
inactive: [1] -0.006 | [2] 0.007 | [3] 0.038 | [4] -0.028 | [5] -0.037 | [6] 0.019 | [7] -0.029 | [8] 0.02 | [9] 0.029 | [10] 0.037 | [11] -0.002 | [12] -0.165 | [13] 0.008 | [14] 0.014 | [15] -0.013 | [16] 0.022 | [17] 0.031 | [18] 0.01 | [19] 0.012 | [20] 0.001

TMEM87A (UniProt Q8NBN3)
Sequence of UniProt Q8NBN3 (Q8NBN3 whole entry, looked up): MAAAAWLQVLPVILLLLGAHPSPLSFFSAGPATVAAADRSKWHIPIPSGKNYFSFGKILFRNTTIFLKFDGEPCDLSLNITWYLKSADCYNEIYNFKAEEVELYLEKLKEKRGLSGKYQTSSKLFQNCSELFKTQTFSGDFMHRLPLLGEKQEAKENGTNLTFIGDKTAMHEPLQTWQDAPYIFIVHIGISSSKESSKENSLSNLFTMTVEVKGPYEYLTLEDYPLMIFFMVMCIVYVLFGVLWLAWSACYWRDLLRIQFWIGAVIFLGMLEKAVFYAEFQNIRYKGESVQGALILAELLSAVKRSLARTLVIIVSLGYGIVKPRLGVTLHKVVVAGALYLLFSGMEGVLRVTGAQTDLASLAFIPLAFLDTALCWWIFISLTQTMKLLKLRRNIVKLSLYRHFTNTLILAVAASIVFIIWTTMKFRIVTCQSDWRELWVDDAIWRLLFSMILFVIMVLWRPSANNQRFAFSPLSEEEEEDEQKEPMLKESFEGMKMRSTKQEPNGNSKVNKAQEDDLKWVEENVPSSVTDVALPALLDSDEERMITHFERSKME
active: [8] 0.332
inactive: [1] 0.032 | [2] -0.007 | [3] -0.025 | [4] 0.008 | [5] -0.006 | [6] -0.026 | [7] -0.114 | [9] -0.001 | [10] 0.017 | [11] -0.076 | [12] -0.013 | [13] -0.012 | [14] -0.006 | [15] -0.017 | [16] 0.022 | [17] -0.045 | [18] -0.02 | [19] 0.015 | [20] 0.022

TRA2A (UniProt Q13595)
inactive: [1] -0.197 | [2] -0.033 | [3] -0.194 | [4] -0.037 | [5] -0.052 | [6] 0.073 | [7] -0.023 | [8] 0.07 | [9] 0.074 | [10] 0 | [11] -0.007 | [12] -0.079 | [13] -0.033 | [14] 0.171 | [15] 0.031 | [16] -0.017 | [17] 0.068 | [18] -0.188 | [19] 0.017 | [20] 0.118

TTMP isoform 3 (UniProt Q5BVD1)
Sequence of UniProt Q5BVD1 (Q5BVD1 whole entry, looked up): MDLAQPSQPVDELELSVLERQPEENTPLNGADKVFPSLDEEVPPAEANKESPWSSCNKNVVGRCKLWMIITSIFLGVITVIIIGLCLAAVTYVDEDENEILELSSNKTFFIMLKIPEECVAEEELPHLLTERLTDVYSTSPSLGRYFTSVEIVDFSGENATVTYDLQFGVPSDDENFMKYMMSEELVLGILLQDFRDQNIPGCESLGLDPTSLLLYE
inactive: [1] 0.227 | [2] 0.029 | [3] -0.025 | [4] 0.122 | [5] 0.031 | [6] -0.182 | [8] 0.316 | [9] 0.012 | [10] -0.029 | [11] -0.347 | [12] 0.24 | [13] -0.105 | [14] -0.088 | [15] 0.36 | [16] -0.06 | [17] 0.06 | [18] 0.119 | [19] 0.129 | [20] 0.02
active: [7] -0.88

TPM1 isoform 4 (UniProt P09493)
Sequence of UniProt P09493 (P09493 whole entry, looked up): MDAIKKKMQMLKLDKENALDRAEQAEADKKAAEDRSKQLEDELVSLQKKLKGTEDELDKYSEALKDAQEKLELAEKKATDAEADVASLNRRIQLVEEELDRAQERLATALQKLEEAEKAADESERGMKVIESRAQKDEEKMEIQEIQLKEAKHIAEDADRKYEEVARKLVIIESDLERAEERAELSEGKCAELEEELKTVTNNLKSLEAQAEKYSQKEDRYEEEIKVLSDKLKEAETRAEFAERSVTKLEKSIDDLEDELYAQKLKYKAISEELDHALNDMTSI
inactive: [1] -0.049 | [2] -0.012 | [3] -0.036 | [4] -0.018 | [5] 0.033 | [6] 0.013 | [7] 0.106 | [8] -0.149 | [9] 0.031 | [10] -0.012 | [11] 0.017 | [12] 0.073 | [13] -0.013 | [14] -0.031 | [15] -0.12 | [16] 0.02 | [17] -0.088 | [18] 0.035 | [19] -0.012 | [20] 0.008

TBC1D23 (UniProt Q9NUY8)
Sequence of UniProt Q9NUY8 (Q9NUY8 whole entry, looked up): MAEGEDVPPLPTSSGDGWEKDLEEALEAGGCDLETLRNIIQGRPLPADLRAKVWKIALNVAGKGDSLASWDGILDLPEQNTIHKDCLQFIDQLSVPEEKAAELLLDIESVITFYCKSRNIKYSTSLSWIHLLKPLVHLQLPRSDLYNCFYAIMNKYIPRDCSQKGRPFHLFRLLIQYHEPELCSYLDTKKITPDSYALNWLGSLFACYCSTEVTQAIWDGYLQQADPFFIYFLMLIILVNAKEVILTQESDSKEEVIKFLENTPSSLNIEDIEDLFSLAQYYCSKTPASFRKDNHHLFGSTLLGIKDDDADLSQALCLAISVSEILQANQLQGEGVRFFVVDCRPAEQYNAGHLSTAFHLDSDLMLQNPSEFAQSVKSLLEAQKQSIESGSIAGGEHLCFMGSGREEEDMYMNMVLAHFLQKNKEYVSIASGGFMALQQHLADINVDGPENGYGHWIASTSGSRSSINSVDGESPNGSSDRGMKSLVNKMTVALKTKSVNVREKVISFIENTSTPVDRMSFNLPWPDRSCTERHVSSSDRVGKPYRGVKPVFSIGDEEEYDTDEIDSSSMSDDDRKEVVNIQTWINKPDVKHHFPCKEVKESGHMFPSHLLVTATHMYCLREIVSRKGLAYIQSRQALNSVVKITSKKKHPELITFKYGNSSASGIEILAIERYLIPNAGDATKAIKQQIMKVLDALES
inactive: [1] -0.003 | [2] 0.011 | [3] 0 | [4] -0.027 | [5] -0.029 | [6] -0.012 | [7] -0.058 | [8] 0.023 | [9] 0.012 | [10] 0.017 | [11] 0 | [12] -0.076 | [13] 0.025 | [14] -0.006 | [15] 0.05 | [16] -0.009 | [17] -0.019 | [18] -0.014 | [19] 0.002 | [20] -0.006

TUBGCP3 (UniProt Q96CW5)
inactive: [1] -0.013 | [2] 0.026 | [3] -0.078 | [4] 0.001 | [5] -0.039 | [6] 0.028 | [7] -0.016 | [8] 0.015 | [9] 0.002 | [10] 0.01 | [11] -0.003 | [12] -0.094 | [13] 0.026 | [14] 0.022 | [15] -0.024 | [16] 0.024 | [17] 0.011 | [18] 0.044 | [19] -0.017 | [20] 0.056

TUBA1B (UniProt P68363)
Sequence of UniProt P68363 (P68363 whole entry, looked up): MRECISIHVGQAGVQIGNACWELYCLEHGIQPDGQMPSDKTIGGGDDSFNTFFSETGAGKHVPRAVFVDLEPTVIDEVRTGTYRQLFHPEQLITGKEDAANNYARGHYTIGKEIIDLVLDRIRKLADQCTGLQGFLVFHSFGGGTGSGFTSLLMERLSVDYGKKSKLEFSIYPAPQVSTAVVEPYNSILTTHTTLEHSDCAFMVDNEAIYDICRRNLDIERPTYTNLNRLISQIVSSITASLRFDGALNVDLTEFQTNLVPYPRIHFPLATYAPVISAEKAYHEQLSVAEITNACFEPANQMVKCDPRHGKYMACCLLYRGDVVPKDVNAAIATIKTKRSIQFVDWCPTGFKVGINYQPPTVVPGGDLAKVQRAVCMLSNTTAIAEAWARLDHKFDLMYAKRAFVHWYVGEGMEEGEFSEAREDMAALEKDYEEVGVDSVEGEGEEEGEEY
inactive: [1] 0.009 | [2] 0 | [3] 0.013 | [4] -0.02 | [5] -0.046 | [6] 0.013 | [7] -0.008 | [8] -0.011 | [9] 0.003 | [10] 0.017 | [11] -0.027 | [12] -0.056 | [13] 0.019 | [14] -0.03 | [15] 0.003 | [16] -0.004 | [17] 0.085 | [18] 0.026 | [19] -0.004 | [20] 0.013

TBL2 (UniProt Q9Y4P3)
Sequence of UniProt Q9Y4P3 (Q9Y4P3 whole entry, looked up): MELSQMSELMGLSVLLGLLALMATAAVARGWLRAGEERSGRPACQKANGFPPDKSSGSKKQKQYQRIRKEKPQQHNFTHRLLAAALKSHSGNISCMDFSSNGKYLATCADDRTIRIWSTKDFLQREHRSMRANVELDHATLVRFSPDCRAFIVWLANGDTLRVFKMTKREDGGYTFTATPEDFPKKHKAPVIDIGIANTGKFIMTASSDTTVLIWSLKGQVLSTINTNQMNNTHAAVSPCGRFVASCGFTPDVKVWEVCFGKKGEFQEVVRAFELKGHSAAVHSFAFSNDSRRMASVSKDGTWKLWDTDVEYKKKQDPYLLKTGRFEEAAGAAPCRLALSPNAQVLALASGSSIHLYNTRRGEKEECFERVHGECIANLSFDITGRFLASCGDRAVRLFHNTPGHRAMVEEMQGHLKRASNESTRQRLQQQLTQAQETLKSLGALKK
inactive: [1] -0.016 | [2] -0.013 | [3] -0.015 | [4] -0.029 | [5] -0.034 | [6] -0.045 | [7] -0.029 | [8] 0.022 | [9] 0.027 | [10] 0.001 | [11] 0.018 | [12] -0.007 | [13] 0.023 | [14] 0.039 | [15] -0.003 | [16] 0.057 | [17] -0.036 | [18] 0.008 | [19] 0.055 | [20] -0.018
